HT1080 IDH1KD tx = toxicity to HT-1080 IDH1 knockdown cells (counter line); actives 2% (n = 360,000); Potency, µM (series often up to 46.1 µM), usual class: cytotoxic; HT-1080 IDH1 knockdown viability, ATP luminescence, 48 h
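Viability of IDH1-knockdown HT-1080 fibrosarcoma cells was assessed by CellTiter-Glo after 48 h at 37 °C with titrated compound; concentration-effect curves were classified by fit quality and response size.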
KB-3-1 tox = kills parental KB-3-1 adenocarcinoma cells; actives 1.4% (n = 400,000); KB-3-1 viability, CellTiter-Glo ATP luminescence, 72 h; Potency, µM (doses to about 46.1 µM), hits mostly cytotoxic; AID 1347075; note: nearly all actives have a fitted effect of over 60% in size
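Parental KB-3-1 adenocarcinoma cells in phenol-red-free DMEM with 10% FBS were pin-treated with compounds at several concentrations, incubated 72 h at 37 °C, and viability read by CellTiter-Glo luminescence; concentration-effect curves were fitted after normalization.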
KB-V1 cytotox = kills drug-selected multidrug resistant KB-V1 cells; KB-V1 MDR cells viability, CellTiter-Glo, 72 h; Potency, µM (series often up to 46.1 µM), actives largely listed as cytotoxic; actives 3.4% (n = 400,000); AID 1347076; note: nearly all actives have a fitted effect of over 60% in size
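Potencies derive from concentration-effect curves fitted to normalized luminescence (CellTiter-Glo) of KB-V1 cells treated for 72 h at 37 degrees C in phenol-red-free DMEM containing 10% FBS.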
HT1080NT lethal = kills 2HG-producing HT-1080-NT fibrosarcoma cells | Potency, µM (top dose mostly 46.1 µM), hits mostly cytotoxic | HT-1080-NT fibrosarcoma viability, CellTiter-Glo ATP luminescence, 48 h | actives 1.6% (n = 360,000);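 note: NT is the 2HG producing partner of a matched IDH1 knockdown line; nearly all actives have a fitted effect of over 55% in size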
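Toxicity toward the 2HG-producing NT line was scored as %Activity, normalised to DMSO and no-cell wells, from CellTiter-Glo luminescence after 48 hours' treatment.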
SW480 rerep = DNA re-replication induction in SW480 cells. SW480 DNA re-replication, Hoechst DNA content imaging, 48 h. Potency, µM (top dose mostly 46.1 µM), hits mostly activators. actives 1.8% (n = 340,000). AID 624297; note: nearly all actives have a fitted effect of over 55% in size
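SW480 cells exposed to compounds for 48 hr at 37 C, 5% CO2, then Hoechst-stained 40 min. Nuclear DNA content imaged by fluorescence scanning (405 nm excitation, 500-530 nm emission); re-replication scored as increased high-intensity nuclei.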
MCF10A rereplic = induces DNA re-replication in MCF 10a normal breast cells; actives 2.9% (n = 350,000); MCF 10A DNA re-replication, Hoechst nuclear intensity, 48 h; AID 624296; Potency, µM (highest dose often 46.1 µM), usual class: activators; note: nearly all actives have a fitted effect of over 50% in size
Numbers stand for hits; - = inactive; ? = inconclusive; . = not tested or not shown; ! = not confirmed by another sample; [ ] = remark or other dose. The list is not random: actives were taken first. Their share in the collection is about 7.9%. Calls come from the whole dose curve; as a rule, active = well fitted curve in the direction sought with a large enough effect; inconclusive = small, poorly fitted or top-dose-only effect, or another doubt; inactive = no such curve, though single readings can be large; an effect the other way counts as inactive or inconclusive.

SMILES | HT1080 IDH1KD tx | KB-3-1 tox | KB-V1 cytotox | HT1080NT lethal | SW480 rerep | MCF10A rereplic
O=C(Nc1c(-c2ccccc2)[nH][nH]c1=O)c1ccc(Br)cc1 | - | - | - | - | . | .
C[C@@]12C(=O)Nc3ccc(F)cc3C(=O)N1[C@H]1c3cc(Cl)ccc3OC[C@@H]1[C@@H]2c1ccccc1 | ? | ? | - | ? | 20.6µM | 18.4µM
Cc1cccc(NC(=O)CCNS(=O)(=O)c2ccc3c(c2)CCN3C(=O)C2CC2)c1 | . | - | - | . | . | .
CN(C(=O)COC(=O)c1n[nH]c2ccccc12)c1ccccc1 | - | - | 8.2µM | - | - | -
COc1ccccc1Nc1nc2ccc(C)cc2cc1C#N | - | - | - | - | - | -
COC(=O)[C@]12CCCCC=C1N(CCC1=CCCCC1)C(=O)[C@H](CC(=O)NCCc1ccccc1OC)C2 | ? | ? | - | ? | . | .
COc1cccc(N2CCN(c3ccc4nnc(CCC(=O)O)n4n3)CC2)c1 | . | - | ? | . | . | .
Cc1ccc(NC(=O)c2ccc(S(=O)(=O)N3CCCCCC3)cc2)nc1 | - | - | ? | ? | - | -
COc1ccc(CCN2CC(C(=O)NCc3cccc(F)c3)CCC2=O)cc1 (centres undefined) | - | - | - | - | . | .
CCN1CCCC1CNC(=O)c1cc2c(-c3ccc(Cl)cc3)nn(C)c2s1 (centres undefined) | 20.6µM | ? | ? | 25.9µM | 20.6µM | ?
COc1cc(/C=C/C(=O)N2C(=O)c3cccc(N)c3C2=O)cc(OC)c1OC | - | - | - | - | ? | 9.2µM
c1ccc2c(c1)CCN(c1ncnc3nc[nH]c13)C2 | - | ? | - | - | - | -
Cc1nonc1OCC(C)(COc1nonc1C)NC(=O)c1ccccc1 | - | - | 18µM | - | - | -
O=C(NCC(c1ccco1)S(=O)(=O)c1ccc(Cl)cc1)c1ccc(C(F)(F)F)cc1 (centres undefined) | . | - | - | . | . | .
COc1ccc(OC)c(Nc2nc3ccc(C)cc3n3cnnc23)c1 | - | - | - | - | - | 18.4µM
Cc1c(C)c2ccc(OCC(=O)N(C)C)c(C)c2oc1=O | - | - | - | - | -[9.22 µM] | -
COc1cccc(NC(=O)Nc2nnc(Cc3ccccc3F)s2)c1 | ? | - | ? | - | - | 15µM
O=C(COC(=O)COc1ccc(Cl)cc1)Nc1cccnc1Cl | - | - | - | - | . | .
O=C1C2C3c4ccccc4C(c4ccccc43)[C@@H]2C(=O)N1c1nc(-c2ccccc2)cs1 (some centres undefined) | - | - | 20.6µM | - | - | -
COc1ccc(/C=C2\C(=O)NCC(=O)N2C)cc1 | - | - | - | - | - | -
CCOc1cc(/C=C\c2[nH]c(=O)[nH]c(=O)c2[N+](=O)[O-])ccc1OC(C)CC (centres undefined) | ? | - | - | 10µM | 23µM | ?
CCCCCCCCN1C(=O)[C@H](CC(=O)NCCCN2CCCC2=O)C[C@@]2(C(=O)OC)CCCCC=C12 | - | - | ? | - | . | .
Cn1nc(-c2ccc(Cl)cc2)c2cc(C(=O)NCCCN3CCCC3)sc21 | ? | ? | - | ? | ? | 23.1µM
CCCCCNCC(=O)Nc1cccc(C(=O)Nc2cccc(C(F)(F)F)c2)c1 | 16.4µM | ? | 23.1µM | 20.6µM | - | ?
Cc1ccccc1OCC(O)Cn1c(=N)n(Cc2ccccc2)c2ccccc21 (centres undefined) | 16µM | ? | ? | 15µM | - | -
SMILES | HT1080 IDH1KD tx | KB-3-1 tox | KB-V1 cytotox | HT1080NT lethal | SW480 rerep | MCF10A rereplic
COc1cc(OC)c(NC(=O)c2c(C)nn(-c3ccc(C)cc3)c2-n2cccc2)cc1Cl | . | 23µM | ? | . | . | .
NS(=O)(=O)c1ccc(N2N=C(c3ccccc3)CC2c2ccc(F)cc2)cc1 (centres undefined) | - | - | ? | - | 21µM | 21µM
Cc1ccc(N(C(C)C(=O)Nc2cc(Cl)ccc2Oc2ccccc2)S(C)(=O)=O)cc1 (centres undefined) | - | - | ? | ? | 8.2µM | -
COc1ccc(-c2nc3sc(CCNC(=O)c4ccco4)c(C)n3n2)cc1 | . | - | ? | . | . | .
CCC(C)NC(=O)CSC1=Nc2ccccc2C2=NC(c3ccccc3)C(=O)N12 (centres undefined) | - | - | 16µM | - | - | -
O=C(Nc1nc2c(F)cccc2s1)c1ccco1 | - | ? | - | - | - | -
COc1ccc(C(=O)NN/C=C/C(=O)c2ccc(Br)cc2)cc1 | - | - | - | - | . | .
COc1ccccc1NC(=O)c1ccccc1NC(=O)c1ccccc1 | . | - | - | . | . | .
Cc1c(C)c2cc3c(c(C)c2oc1=O)OCN(CCc1ccc(F)cc1)C3 | . | - | - | . | . | .
O=C(COc1ccc([N+](=O)[O-])cc1)N(Cc1ccccc1)Cc1ccccc1 | - | - | 18µM | - | - | -
O=C1CCc2cc(S(=O)(=O)Nc3ccc4ncccc4c3)ccc2N1 | . | - | - | . | . | .
CCOc1ccccc1NC(=S)NC(=O)CCCOc1ccc(Cl)cc1Cl | ? | - | - | 11.2µM | - | -
Cc1nnc(N2C(=O)c3oc4ccccc4c(=O)c3C2c2cccc(OCCC(C)C)c2)s1 (centres undefined) | . | - | - | . | . | .
COc1ccccc1N1CCN(CCCNC(=O)c2cnn(-c3ccccc3)c2C2CCN(C(=O)OC(C)(C)C)CC2)CC1 | . | - | - | . | . | .
COc1ccc2nc(NC(=S)N(C)C)sc2c1 | - | 21µM | 3.3µM | - | - | -
O=[N+]([O-])c1cc(S(=O)(=O)N2CCCCCC2)ccc1F | ? | ? | - | ? | . | 4.6µM
CN1CCN(c2ccccc2NC(=O)c2ccc(-c3ccc(Br)cc3)o2)CC1 | 2.6µM | ? | ? | ? | 8.2µM | 4.1µM
CCOC(=O)Cc1csc(NC(=O)c2ccc(Cl)s2)n1 | - | ? | - | - | - | -
O=C(NCc1ccccc1F)c1cccc(NC(=O)N2CCSc3ncccc32)c1 | . | - | - | . | . | .
Cc1ccc2onc(CC(=O)N3CCN(c4ccc(F)cc4)CC3)c2c1 | . | - | ? | . | . | .
CCOC(=O)c1ccc(NC(=O)Nc2nc3ccccc3s2)cc1 | - | - | - | - | . | .
O=C(Nc1ccccc1)NN(C(=O)CCl)c1ccccc1 | 4.6µM | 23µM | ? | 7.3µM | 5.8µM | 8.2µM
CCOc1cc(C#N)c(NC(=O)c2cccnc2)cc1OCC | 5.17µM | 0.651µM | ? | ? | 5.17µM | 3.66µM
O=C(CNS(=O)(=O)c1ccc(Br)s1)N1CCN(c2ccc(F)cc2)CC1 | - | 23.1µM! | 18.4µM! | - | - | -
CCOc1ccc(S(=O)(=O)Nc2cc(OC)ccc2OC)cc1 | ? | 0.1µM | 0.41µM | 0.18µM | 0.41µM | ?

Screening data deposited in PubChem BioAssay by National Center for Advancing Translational Sciences (NCATS).
